# This excerpt belongs to a sample that is enriched for the strongest signals.
# B1: Gal 9 (Canis lupus) (protein)
# chain: MAFSSSQPPYLSPGVPFSGKIQGGLQDGLKITINGTILYCNGTRFAVNFHSGHSDSDIAFHFNPRFEEGGYVVCNTKQKGSWGSEERKMQMPFQMGNPFELCFMVNSCDFKVTVNGSHFTQYSHRVPFHYVDTLSITGAVQLSYISFQSPGVWQSSSAPITQTVIHTVQTTPGQPFPNPIIPPTAYPTPTYPMPFFTSIPGGLYPSKSIIVSGTVLPGAKRFHINLRSGNDIAFHLNPRFNENTVVRNMQINNSWGSEERSLPRKMPFVQGQSFSVWIMCEGHCFKVAVDGEHLFEYYHRLKNLLAINNMEVAGDVQLTHVQT
# Legend:
# Test in all cases: glycan array binding signal (z-score within array); higher = stronger binding
# Settings in all cases: glycan notation: IUPAC condensed, linker removed
# [1] = molecular target: Fuc(a1-2)Gal(b1-3)GlcNAc(b1-2)Man(a1-3)[Fuc(a1-2)Gal(b1-3)GlcNAc(b1-2)Man(a1-6)]Man(b1-4)GlcNAc(b1-4)[Fuc(a1-6)]GlcNAc
# Procedure, shortened: (§1)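 Glycan array binding is given as a within-array Z-score, which can be read as non-binding when negative. The arrays, 3228 of them, came from the Consortium for Functional Glycomics database and were retained only where the protein sequence was available. Z-scores were averaged across arrays of the same protein sequence at different concentrations or buffers and across linkers.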
# [2] = molecular target: Fuc(a1-2)Gal(b1-4)[Fuc(a1-3)]GlcNAc(b1-3)GalNAc
# Procedure, shortened: as §1
# [3] = molecular target: Fuc(a1-2)[GalNAc(a1-3)]Gal(b1-4)Glc
# Procedure, shortened: as §1
# [4] = molecular target: Fuc(a1-2)[GalNAc(a1-3)]Gal(b1-4)GlcNAc(b1-2)Man(a1-3)[Fuc(a1-2)[GalNAc(a1-3)]Gal(b1-4)GlcNAc(b1-2)Man(a1-6)]Man(b1-4)GlcNAc(b1-4)GlcNAc
# Procedure, shortened: as §1
# [5] = molecular target: Fuc(a1-2)[GalNAc(a1-3)]Gal(b1-4)GlcNAc(b1-3)Gal(b1-4)GlcNAc
# Procedure, shortened: as §1
# [6] = molecular target: Fuc(a1-2)[GalNAc(a1-3)]Gal(b1-4)GlcNAc(b1-3)Gal(b1-4)GlcNAc(b1-3)Gal(b1-4)GlcNAc
# Procedure, shortened: as §1
# [7] = molecular target: Fuc(a1-2)[GalNAc(a1-3)]Gal(b1-4)[Fuc(a1-3)]GlcNAc(b1-3)GalNAc
# Procedure, shortened: as §1
# [8] = molecular target: Fuc(a1-3)[Gal(b1-4)]GlcNAc(b1-6)[Gal(b1-3)GlcNAc(b1-3)]Gal(b1-4)Glc
# Procedure, shortened: as §1
# [9] = molecular target: Fuc(a1-3)[Gal(b1-4)]GlcNAc6S
# Procedure, shortened: as §1
# [10] = molecular target: Fuc(a1-4)GlcNAc
# Procedure, shortened: as §1
# [11] = molecular target: Gal(a1-3)Gal(b1-3)GlcNAc(b1-3)GalNAc
# Procedure, shortened: as §1
# [12] = molecular target: Gal(a1-3)GalNAc
# Procedure, shortened: as §1
# [13] = molecular target: Gal(b1-3)GalNAc(a1-3)[Fuc(a1-2)]Gal(b1-4)Glc
# Procedure, shortened: as §1
# [14] = molecular target: Gal(b1-3)[Fuc(a1-4)]GlcNAc(b1-2)Man(a1-3)[Gal(b1-3)[Fuc(a1-4)]GlcNAc(b1-2)Man(a1-6)]Man(b1-4)GlcNAc(b1-4)[Fuc(a1-6)]GlcNAc
# Procedure, shortened: as §1
# [15] = molecular target: Gal(b1-3)[Fuc(a1-4)]GlcNAc(b1-3)Gal(b1-3)[Fuc(a1-4)]GlcNAc
# Procedure, shortened: as §1
# [16] = molecular target: Gal(b1-4)GlcNAc(b1-2)Man(a1-3)Man(b1-4)GlcNAc(b1-4)GlcNAc
# Procedure, shortened: as §1
# [17] = molecular target: Gal3S(b1-3)GalNAc
# Procedure, shortened: as §1
# [18] = molecular target: Gal3S(b1-3)GlcNAc
# Procedure, shortened: as §1
# [19] = molecular target: Gal3S(b1-4)Glc6S
# Procedure, shortened: as §1
# [20] = molecular target: Gal3S(b1-4)GlcNAc
# Procedure, shortened: as §1
# [21] = molecular target: GalNAc(a1-3)GalNAc(b1-3)Gal(a1-4)Gal(b1-4)GlcNAc
# Procedure, shortened: as §1
# [22] = molecular target: Glc(a1-4)Glc
# Procedure, shortened: as §1
# [23] = molecular target: Glc(b1-4)Glc
# Procedure, shortened: as §1
# [24] = molecular target: GlcA(b1-3)GlcNAc
# Procedure, shortened: as §1
# [25] = molecular target: GlcNAc(b1-2)Man(a1-3)[GlcNAc(b1-2)Man(a1-6)]Man(b1-4)GlcNAc(b1-4)GlcNAc
# Procedure, shortened: as §1
# [26] = molecular target: GlcNAc(b1-2)[GlcNAc(b1-6)]Man(a1-6)[GlcNAc(b1-2)Man(a1-3)][GlcNAc(b1-4)]Man(b1-4)GlcNAc(b1-4)GlcNAc
# Procedure, shortened: as §1
# [27] = molecular target: GlcNAc(b1-3)Man
# Procedure, shortened: as §1
# [28] = molecular target: GlcNAc6S(b1-3)Gal(b1-4)GlcNAc
# Procedure, shortened: as §1
# [29] = molecular target: Man(a1-3)[Man(a1-6)]Man(a1-6)[Man(a1-3)]Man
# Procedure, shortened: as §1
# [30] = molecular target: Neu5Ac(a2-3)Gal(b1-3)[Neu5Ac(a2-6)]GalNAc
# Procedure, shortened: as §1
# [31] = molecular target: Neu5Ac(a2-3)Gal(b1-4)[Fuc(a1-3)]GlcNAc(b1-3)Gal
# Procedure, shortened: as §1
# [32] = molecular target: Neu5Ac(a2-6)Gal(b1-4)GlcNAc(b1-3)GalNAc
# Procedure, shortened: as §1
# [33] = molecular target: Neu5Ac(a2-6)GalNAc(b1-4)GlcNAc
# Procedure, shortened: as §1
# [34] = molecular target: Neu5Ac(a2-8)Neu5Ac(a2-3)[Gal(b1-3)GalNAc(b1-4)]Gal(b1-4)Glc
# Procedure, shortened: as §1
# [35] = molecular target: Neu5Ac(a2-8)Neu5Ac(a2-8)Neu5Ac(a2-8)Neu5Ac(a2-3)[GalNAc(b1-4)]Gal(b1-4)Glc
# Procedure, shortened: as §1
# [36] = molecular target: Neu5Ac(b2-6)Gal(b1-4)GlcNAc
# Procedure, shortened: as §1
# [37] = molecular target: Neu5Gc(a2-3)Gal(b1-3)GlcNAc
# Procedure, shortened: as §1
binder,measurement,setting,value
B1,glycan array binding signal (z-score),[1],-0.285
same,glycan array binding signal (z-score),[2],-0.26
same,glycan array binding signal (z-score),[3],2.88
same,glycan array binding signal (z-score),[4],9.39
same,glycan array binding signal (z-score),[5],5.36
same,glycan array binding signal (z-score),[6],2.68
same,glycan array binding signal (z-score),[7],-0.288
same,glycan array binding signal (z-score),[8],-0.156
same,glycan array binding signal (z-score),[9],-0.337
same,glycan array binding signal (z-score),[10],-0.346
same,glycan array binding signal (z-score),[11],0.104
same,glycan array binding signal (z-score),[12],-0.296
same,glycan array binding signal (z-score),[13],3.45
same,glycan array binding signal (z-score),[14],-0.287
same,glycan array binding signal (z-score),[15],-0.315
same,glycan array binding signal (z-score),[16],0.09
same,glycan array binding signal (z-score),[17],5.93
same,glycan array binding signal (z-score),[18],0.396
same,glycan array binding signal (z-score),[19],3.83
same,glycan array binding signal (z-score),[20],0.222
same,glycan array binding signal (z-score),[21],3.04
same,glycan array binding signal (z-score),[22],-0.327
same,glycan array binding signal (z-score),[23],-0.311
same,glycan array binding signal (z-score),[24],-0.341
same,glycan array binding signal (z-score),[25],-0.332
same,glycan array binding signal (z-score),[26],-0.338
same,glycan array binding signal (z-score),[27],-0.347
same,glycan array binding signal (z-score),[28],-0.104
same,glycan array binding signal (z-score),[29],-0.346
same,glycan array binding signal (z-score),[30],-0.055
same,glycan array binding signal (z-score),[31],-0.343
same,glycan array binding signal (z-score),[32],-0.178
same,glycan array binding signal (z-score),[33],-0.345
same,glycan array binding signal (z-score),[34],-0.302
same,glycan array binding signal (z-score),[35],-0.331
same,glycan array binding signal (z-score),[36],-0.331
same,glycan array binding signal (z-score),[37],0.216
